Here are results for 46 compounds from PubChem BioAssay AID1851 (National Center for Advancing Translational Sciences (NCATS), 2009).

Out of some 16,000 compounds screened, about 5,800 (36%) were called active. Inconclusive results (about 23%) are left out. Some of the results follow. Unmarked numbers belong to inactive results. Calls come from the whole dose curve; as a rule, active = well fitted curve in the direction sought with a large enough effect; inconclusive = small, poorly fitted or top-dose-only effect, or effect the other way; inactive = no such curve, though single readings can be large or run the other way.
% is set by controls: 0 for no effect and ±100 for the full control effect.

Sequence of Cytochrome P450 2C19 (Homo sapiens) (P33261 whole entry, looked up): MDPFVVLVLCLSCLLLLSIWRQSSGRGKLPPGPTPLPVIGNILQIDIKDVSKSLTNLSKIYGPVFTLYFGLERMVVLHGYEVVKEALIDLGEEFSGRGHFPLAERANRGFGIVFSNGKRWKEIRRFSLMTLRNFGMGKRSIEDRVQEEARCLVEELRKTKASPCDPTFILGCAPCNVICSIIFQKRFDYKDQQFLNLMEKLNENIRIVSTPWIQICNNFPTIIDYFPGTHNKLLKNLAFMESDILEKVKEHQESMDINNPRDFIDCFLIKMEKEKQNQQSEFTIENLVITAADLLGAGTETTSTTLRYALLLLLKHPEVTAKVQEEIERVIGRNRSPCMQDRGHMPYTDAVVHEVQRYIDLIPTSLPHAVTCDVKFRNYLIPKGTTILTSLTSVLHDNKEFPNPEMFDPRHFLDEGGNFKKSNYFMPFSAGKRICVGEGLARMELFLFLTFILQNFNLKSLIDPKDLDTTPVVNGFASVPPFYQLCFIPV

This test concerns the target Cytochrome P450 2C19 (Homo sapiens) (UniProt P33261). The experiment in a line: Cytochrome panel assay with activity outcomes. Conditions: recombinant CYP, pro-luciferin dealkylation, luminescence, p450-cyp2c19; series mostly up to 57.1 µM; activity, negative = inhibition: at the top concentration.
Take `N#Cc1cccc(NC(=O)N2CCCC3(CCN(C(=O)c4cccc(F)c4)CC3)C2)c1`: the “activity, negative = inhibition” value is -37.4%.

As to `NC(=O)C(=O)O`, the “activity, negative = inhibition” value is 9.7%.

For orientation: AC50 means the concentration at which the activity in the assay is half-maximal. As to `CCC(NC(=O)C1(C)CC1(Br)Br)c1ccc(C)cc1` (stereo unspecified), the AC50 was 2.51 µM (active).

`CC[C@H](NC(=O)c1c(C)c(-c2ccccc2)nc2ccccc12)c1ccccc1`: the “activity, negative = inhibition” value was -15%.

Turning to `NC(=O)CNC(=O)[C@@H]1CC2(CC(c3cccc([N+](=O)[O-])c3)=NO2)CN1C(=O)c1ccccc1` (stereo partly specified), the “activity, negative = inhibition” value is -22.4%.

With `COc1ccc(C(=O)N2CC3(CC(c4cccc([N+](=O)[O-])c4)=NO3)C[C@H]2C(=O)NCC(N)=O)cc1` (stereo partly specified), the “activity, negative = inhibition” value is -24.6%.

Regarding `Cc1cc(C(=O)CSc2nnc(N)s2)c(C)n1CCc1ccc(F)cc1`, the concentration at half-maximal activity (AC50) is 0.794 µM (active).

In the case of `O=C(NCc1ccccc1)C12CN(Cc3ccccc3)CC1C(c1cccc([N+](=O)[O-])c1)=NO2` (stereo unspecified), the AC50 is 2.51 µM (active).

`Oc1ccc2ccccc2c1C=NCc1c(O)ccc2ccccc12`: the activity, negative = inhibition was -16.5% [at 11.4 µM].

As to `O=C(NCCCN1CCOCC1)c1cc2c(s1)CSC2`, the “activity, negative = inhibition” value is -22.2%.

Consider `CSC1(SC2=NCCN2)SC2(NCCN2)S1`, for which the AC50 is 1.58 µM (active).

Regarding `O=C1CC(N2CCN(CCc3ccccn3)CC2)C(=O)N1c1ccc(Cl)cc1` (stereo unspecified), the AC50 was 8.91 µM (active).

As to `O=C(CN1CCN(CC(=O)Nc2ccccc2Cl)CC1)Nc1ccc2c(c1)OCCO2`, the AC50 is 0.891 µM (active).

As for `CCN(CC)CCOc1ccc(/C(=C(\Cl)c2ccccc2)c2ccccc2)cc1`, the activity, negative = inhibition was -31.9% [at 25.6 µM].

Regarding `Cn1c(=O)n2n(c1=O)[C@H]1[C@H](O)[C@H]3O[C@@H]3/C(=N/OCc3ccccc3)[C@@H]1CC2`, the activity, negative = inhibition was 50.3% [at 11.4 µM].

For `CCNc1ncc2nc(-c3cccc(C#N)c3)c(=O)n(CCC#N)c2n1`, the “activity, negative = inhibition” value was -14.5%.

Consider `CCCC[P+](CCCC)(CCCC)Cc1ccc(NC(=O)[C@@H](Cc2ccc3ccccc3c2)NC(=NC2CCCCC2)NC2CCCCC2)cc1`, for which the “activity, negative = inhibition” value was 1.34%.

Turning to `CCOC(=O)c1cnn(-c2ccc(C(C)C)cc2)c1NC(=O)C1CCC1`, the AC50 was 10 µM (active).

Regarding `CO[C@H]1[C@H](O[C@H]2O[C@@H](C)[C@@H](O[C@@H]3C[C@](C)(O)[C@H](OC(=O)CC(C)C)[C@H](C)O3)[C@@H](N(C)C)[C@@H]2O)[C@@H](CC=O)C[C@@H](C)[C@@H](O)/C=C\C=C/C[C@@H](C)OC(=O)C[C@H]1OC(C)=O`, the “activity, negative = inhibition” value was 25.9% [at 25.6 µM].

As for `COC(=O)N1CCC2(CCCN(Cc3ccccc3OC)C2)CC1`, the “activity, negative = inhibition” value was -22.1%.

Regarding `CCOc1cc2[nH]c(=O)n(CCCC(=O)NCc3ccc(OC)cc3)c(=O)c2cc1OCC`, the “activity, negative = inhibition” value is -24.6%.

Turning to `Cc1ccc(-n2c(C)nnc2SCC(=O)N2CCc3ccccc3C2)cc1C`, the AC50 was 22.4 µM (active).

For `COc1ccc(C(=O)NCC(c2ccc(F)cc2)N2CCOCC2)cc1S(=O)(=O)N1CCCC1` (stereo unspecified), the AC50 is 6.31 µM (active).

Take `COC(=O)[C@H]1C[C@@H]1[C@H](NC(=O)c1ccccc1)c1ccccc1`: the AC50 was 7.94 µM (active).

Consider `Cc1ccccc1-c1nccc(NCc2cccnc2)n1`, for which the AC50 was 5.01 µM (active).

On to `CC(=O)OC[C@H]1O[C@@H](ON=C(C)C)[C@H](OC(C)=O)[C@@H](OC(C)=O)[C@H]1OC(C)=O`, for which the activity, negative = inhibition is 32.2% [at 11.4 µM].

On to `CCNC(=S)NNC(=O)CCn1c2ccccc2c2ccccc21`, for which the concentration at half-maximal activity (AC50) was 5.01 µM (active).

For the compound `CCOC(=O)COc1ccc(/C=C/[N+](=O)[O-])c(OCC(=O)OCC)c1`, the AC50 was 6.31 µM (active).

Regarding `O=C(NCC1CCCO1)c1nn2c(c1Cl)NC(c1ccc(F)cc1)CC2C(F)(F)F` (stereo unspecified), the “activity, negative = inhibition” value was -14.1%.

Take `Cc1nc(Oc2ccc(Cl)cc2)c2oc3ccccc3c2n1`: the AC50 is 2 µM (active).

Turning to `O=C(NNS(=O)(=O)c1ccc(Cl)cc1)c1cnn(-c2ccccc2)c1-n1cccc1`, the AC50 is 1.12 µM (active).

For `CCCC[C@@H]1C[C@H]1C(NC(=O)c1ccco1)c1ccc(C(=O)OC)cc1` (stereo partly specified), the AC50 was 1 µM (active).

Consider `COc1ccc(-n2cccc2C=O)cc1OC`, for which the “activity, negative = inhibition” value was -13.9%.

Take `Cc1ccc(C2C(C(=O)c3ccco3)=C(O)C(=O)N2c2nnc(C)s2)cc1` (stereo unspecified): the “activity, negative = inhibition” value is -20%.

As to `Clc1ccccc1-c1ccc2ncnc(NC3CCNCC3)c2c1`, the AC50 was 3.98 µM (active).

As to `O=C(Nc1cccc(Br)c1)/C(=C\c1cccnc1)NC(=O)c1ccco1`, the “activity, negative = inhibition” value was -17.1%.

With `N[C@@H](C(=O)O)c1ccc(P(=O)(O)O)cc1`, the AC50 was 15.8 µM (active).

With `Cc1ccccc1-c1ccc2ncnc(-n3ccnc3)c2c1`, the AC50 is 2 µM (active).

In the case of `CC(C)CN1CC[C@@]2(CCCN(C(=O)c3csnn3)C2)C1`, the “activity, negative = inhibition” value is 9.51%.

For the compound `Cc1cc(NC(=O)C2CCCCC2)nc2c1c(=O)oc1ccccc12`, the AC50 was 8.91 µM (active).

Regarding `N#Cc1cccc(NC(=O)N2CC3(CCN(C(=O)c4cc(C(F)(F)F)cc(C(F)(F)F)c4)CC3)C2)c1`, the AC50 is 0.631 µM (active).

Consider `COc1ccc(-n2c(C)n[nH]c2=O)cc1OC`, for which the “activity, negative = inhibition” value was -2.09%.

Consider `Cc1cnc(CNc2ncncc2-c2ccccc2C)cn1`, for which the AC50 is 7.94 µM (active).

With `COC(=O)[C@@]1(Cc2ccc(OC)cc2)[C@H]2c3cc(C(=O)N(C)C)[nH]c3C[C@H]2CN1C(=O)c1ccccc1`, the AC50 was 5.01 µM (active).

With `Cc1sc2nc(SCc3nc(-c4cccs4)no3)n(-c3ccccc3)c(=O)c2c1C`, the “activity, negative = inhibition” value is -7.06%.

Turning to `COc1ccc(S(=O)(=O)N2CC3CCCN3c3ccc(C(F)(F)F)cc32)cc1` (stereo unspecified), the AC50 was 0.562 µM (active).
